According to PubChem BioAssay (NCATS):
Inconclusive results are not listed. A call without a number means that no potency is given here. Values without a mark were called inactive. Activity calls are given as the source filed them. Calls follow the shape of the dose curve; as a rule, active = well fitted inhibition curve with a large enough effect; inconclusive = small, poorly fitted or top-dose-only effect; inactive = no such curve, though single readings can be large or run the other way.

Biological target: Cytochrome P450 3A7 (Homo sapiens) (UniProt P24462)
Sequence (P24462 whole entry, looked up): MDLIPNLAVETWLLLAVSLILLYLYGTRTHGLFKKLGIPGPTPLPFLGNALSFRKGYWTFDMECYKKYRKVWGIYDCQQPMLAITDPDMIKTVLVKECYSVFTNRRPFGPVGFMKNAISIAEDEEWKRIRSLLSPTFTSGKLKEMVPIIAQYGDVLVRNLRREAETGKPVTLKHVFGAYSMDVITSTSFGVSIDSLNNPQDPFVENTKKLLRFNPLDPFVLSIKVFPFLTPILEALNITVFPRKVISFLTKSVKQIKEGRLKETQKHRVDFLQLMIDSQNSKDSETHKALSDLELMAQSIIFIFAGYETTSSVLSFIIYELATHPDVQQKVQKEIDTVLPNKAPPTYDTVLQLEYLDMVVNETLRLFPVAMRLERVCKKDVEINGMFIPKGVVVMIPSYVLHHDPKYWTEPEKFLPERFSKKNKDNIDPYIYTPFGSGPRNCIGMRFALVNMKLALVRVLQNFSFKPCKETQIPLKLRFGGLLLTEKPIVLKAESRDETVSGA
Experiment: Cytochrome P450 family 3 subfamily A member 7 (CYP3A7) small molecule antagonists: luciferase biochemical qHTS assay (AID 1963596); also: nearly all actives have a fitted effect of over 40% in size
Settings: P450-Glo CYP3A7 enzyme luminescence, 1 h; series mostly up to 57.4 µM
Text: National Center for Advancing Translational Sciences [NCATS] Assay Overview: Cytochrome P450 (CYP) enzymes are membrane-bound hemeproteins that play a key role in metabolism of drugs and xenobiotics. The CYP3A subfamily is the most abundant, representing 30% of the total adult hepatic CYP content, whereas CYP3A7 is found predominantly in human fetal liver and accounts up to 50% of the total fetal hepatic CYP content. Testing the effect of chemicals on CYP isozymes is useful to minimize the adverse drug reactions and toxicities in the drug development process. Chemicals were tested for their effect on CYP enzyme activities by using P450-Glo (TM) screening systems (Promega Corporation, Madison, WI). These systems provide a luminescent method containing proluciferin substrates and are converted to luciferin products by CYP isozymes. The luciferin products formed are detected with a luciferin detection reagent, and the amount of light produced is proportional to CYP activity. P450-Glo (TM) CYP3A7 screening system (Catalog. No. V8812) was used to detect the compounds that interfere with CYP3A7 activity. The positive control compound used for CYP3A7 assay is ketoconazole (Sigma-Aldrich, St. Louis, MO).
Assay Protocol Summary: Two ul of enzyme-substrate mix was dispensed into medium binding white/solid 1536-well plates (Greiner Bio-One North America Inc., Monroe, NC) using a Flying Reagent Dispenser (FRD, Aurora Discovery, San Diego, CA). Compounds dissolved in DMSO, and positive control (ketoconazole) were transferred to the assay plates at 23 nl using a Pintool station (Wako, San Diego, CA). The assay plates were incubated at room temperature for 10 min. Then 2 ul of NADPH regeneration solution was added to each well of the assay plates using an FRD and incubated at room temperature for 1 h. The reaction was stopped by adding 4 ul of detection reagent using an FRD and after 20 min incubation at room temperature the luminescence signal was measured using a ViewLux plate reader (Perkin Elmer, Shelton, CT). Data were expressed as relative luminescence units.
Potency is read from the fitted curve at half-maximal effect.

Compound | Potency | activity change, negative = inhibition
O=S(=O)(c1ccc(Cl)cc1)N1CCN(c2ccnc3cc(Cl)ccc23)CC1 | inactive | 
CCOC(=O)c1csc(-n2nc(-c3ccc(F)c(F)c3)c(Cc3ccc(S(N)(=O)=O)cc3)c2N)n1 | inactive | 
N=c1nc(N2CCCCC2)cc(N)n1O | inactive | 
NC(=O)OCC(O)COc1ccc(Cl)cc1 (stereo not given) | inactive | 
Fc1ccc(CN2CCC(Nc3ccc(C(F)(F)F)nn3)CC2)cc1F | inactive | 
CO/N=C(\C(=O)N[C@@H]1C(=O)N2C(C(=O)O)=C(COC(C)=O)CS[C@H]12)c1csc(N)n1 | inactive | 
CCc1cccc(CC)c1NC(=O)CN(CC(=O)O)CC(=O)O | inactive | 
CCOc1ccc(S(=O)(=O)O)c2cccnc12 | inactive | 
CC(C)(C)NCC(O)COc1cccc2c1CCC(=O)N2 (stereo not given) | inactive | 
Cc1cc(Nc2ccc(NC(=O)c3ccc(Nc4ccnc5ccccc45)cc3)cc2)nc(N)n1 | inactive | 
Cn1c(=O)c2c(ncn2CC(O)CO)n(C)c1=O (stereo not given) | inactive | 
N#Cc1cc(F)cc(-c2nc(-c3ccccn3)no2)c1 | inactive | 
CC(C)CCCC(C)CCCC(C)CCCCC(C)CCCC(C)CCCC(C)C (stereo not given) | inactive | 
Cc1ccc(C2=Nc3ccccc3N(CC(=O)Nc3ccccc3F)C(=O)C2)cc1C | inactive | 
CNC[C@H](O)c1cccc(O)c1 | inactive | 
CCc1ccc(CNC(=O)C2CCCN(c3nnc(C)c4c(C)n(-c5ccccc5)nc34)C2)cc1 (stereo not given) | 2.82 µM (active) | 
CCCCCCCCCCCCCCCCN | inactive | 
CN(C)C(=O)Oc1ccc[n+](C)c1 | inactive | 
FC(F)(F)C(F)(F)C(F)(F)C(F)(F)C(F)(F)C(F)(F)C(F)(F)C(F)(F)Br | inactive | 
CC(=O)N1CCN(NC(=O)c2ccc(F)cc2)CC1 | inactive | 

Compound | Potency | activity change, negative = inhibition
COC(=O)c1ccc(NC(C)=O)cc1OC | inactive | 
CN1CCc2cc(Cl)c(O)cc2[C@@H](c2cccc3c2OCC3)C1 | inactive | 
Cc1cccc(Oc2cnc(=O)[nH]c2)c1 | inactive | 
CN1CCN(c2cc3c(nn2)Oc2ccccc2N3C)CC1 | inactive | 
Cc1c(F)cc2c(=O)c(C(=O)O)cn3c2c1CCC3C (stereo not given) | inactive | 
CN1C(=O)c2ccccc2C1=O | inactive | 
Cc1nc(N)nc(N)c1-c1ccc(Cl)c(Cl)c1 | inactive | 
CCN1CCCC1CNC(=O)c1cc(S(=O)(=O)CC)c(N)cc1OC (stereo not given) | inactive | 
COc1cc2c(c(OC)c1OC)-c1ccc(OC)c(=O)cc1[C@@H](NC(C)=O)CC2 | inactive | 
NC(Cc1ccc(Cl)cc1)C(=O)O (stereo not given) |  | -2.28% [at 0.91 µM]
NC(=O)NC1NC(=O)NC1=O (stereo not given) | inactive | 
OC1(c2ccc(Cl)cc2)CCNCC1 | inactive | 
Cc1ccc(S(=O)(=O)Nc2nc3n(n2)C(c2ccc(F)cc2)C=C(c2ccccc2)N3)cc1 (stereo not given) | inactive | 
Nc1cccc2c1CN(C1CCC(=O)NC1=O)C2=O (stereo not given) | inactive | 
Cc1cc(=O)oc2cc(O[C@@H]3SC[C@@H](O)[C@H](O)[C@H]3O)ccc12 | inactive | 
O=C(CCCCC(=O)Nc1c(I)cc(I)c(C(=O)O)c1I)Nc1c(I)cc(I)c(C(=O)O)c1I | inactive | 
N#Cc1ccc2[nH]c(O)c(-c3ccc(CN4CCOCC4)cn3)c2c1 | inactive | 
COc1ccccc1OCC(O)CN1CCN(CC(=O)Nc2c(C)cccc2C)CC1 (stereo not given) | inactive | 
COc1ccc(C(=O)Nc2ncc(-c3ccc(C(=O)O)cc3)s2)cc1 | inactive | 
CCCNC(=O)Nc1ccc(Oc2ncnc3cc(OC)c(OC)cc23)cc1Cl | inactive | 
